Assays:
Test in all cases: DAPPL (digital affinity profiling via proximity ligation, sequencing); 10 mM Tris-HCl pH 7.5, 50 mM NaCl, 1 mM DTT, 4% glycerol, room temperature, 30 min; GST-TFs on glutathione beads, 16-mer random dsDNA library, 0.1% formaldehyde crosslink after washing; high values mean tight binding
[1] = molecular target: T1, ELK1 (Homo sapiens, UniProt P19419 1-428); conditions: protein: recombinant; tags: N-terminal GST; dsDNA, one strand shown
T1 sequence: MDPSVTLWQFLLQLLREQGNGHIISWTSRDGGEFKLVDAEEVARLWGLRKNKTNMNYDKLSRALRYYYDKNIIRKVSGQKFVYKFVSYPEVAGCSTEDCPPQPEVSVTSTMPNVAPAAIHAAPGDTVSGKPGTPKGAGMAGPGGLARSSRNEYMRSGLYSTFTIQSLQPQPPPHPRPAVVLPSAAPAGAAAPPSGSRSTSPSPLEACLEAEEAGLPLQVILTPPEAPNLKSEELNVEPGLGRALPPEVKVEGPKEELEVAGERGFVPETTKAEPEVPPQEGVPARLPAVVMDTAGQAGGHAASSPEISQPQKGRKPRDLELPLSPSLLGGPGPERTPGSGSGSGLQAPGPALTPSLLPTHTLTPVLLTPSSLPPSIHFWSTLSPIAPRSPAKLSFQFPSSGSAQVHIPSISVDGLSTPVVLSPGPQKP
Method in brief: (§1)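 In yeast, human transcription factors were expressed with a GST fusion, then pulled down on glutathione beads and given DNA barcodes. Pooled with a tag-only sample, they were exposed to 200 nmole of a 16-mer random double-stranded DNA library (Tris/NaCl/DTT/glycerol buffer, room temperature, 30 min), washed, crosslinked with 0.1% formaldehyde, proximity-ligated using BsaI/T4 ligase for 1 h at 37 °C, PCR-amplified and read on an Illumina NextSeq500. Each hexamer's frequency of reads for a factor, divided by the matching frequency for the tag-only sample, gives the binding signal.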

[2] = molecular target: T2, GABPA (Homo sapiens, UniProt Q06546 1-454); conditions: protein: recombinant; tags: N-terminal GST; dsDNA, one strand shown
T2 sequence: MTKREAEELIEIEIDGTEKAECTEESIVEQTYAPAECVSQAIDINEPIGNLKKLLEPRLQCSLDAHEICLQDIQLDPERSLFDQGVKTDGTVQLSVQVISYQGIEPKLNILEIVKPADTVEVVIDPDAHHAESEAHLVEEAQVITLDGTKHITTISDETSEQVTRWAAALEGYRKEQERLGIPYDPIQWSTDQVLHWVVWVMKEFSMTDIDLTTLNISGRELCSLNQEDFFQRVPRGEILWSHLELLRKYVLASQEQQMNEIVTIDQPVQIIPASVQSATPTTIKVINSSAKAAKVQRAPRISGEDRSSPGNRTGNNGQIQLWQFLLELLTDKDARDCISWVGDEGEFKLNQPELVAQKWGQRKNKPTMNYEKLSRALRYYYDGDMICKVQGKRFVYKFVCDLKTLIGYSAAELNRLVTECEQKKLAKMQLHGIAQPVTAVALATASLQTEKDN
Method in brief: as §1

[3] = molecular target: ELF1 (Homo sapiens, UniProt P32519 1-619); conditions: protein: recombinant; tags: N-terminal GST; dsDNA, one strand shown
Method in brief: as §1

[4] = molecular target: T3, EHF (Homo sapiens, UniProt Q9NZC4 1-300); conditions: protein: recombinant; tags: N-terminal GST; dsDNA, one strand shown
T3 sequence: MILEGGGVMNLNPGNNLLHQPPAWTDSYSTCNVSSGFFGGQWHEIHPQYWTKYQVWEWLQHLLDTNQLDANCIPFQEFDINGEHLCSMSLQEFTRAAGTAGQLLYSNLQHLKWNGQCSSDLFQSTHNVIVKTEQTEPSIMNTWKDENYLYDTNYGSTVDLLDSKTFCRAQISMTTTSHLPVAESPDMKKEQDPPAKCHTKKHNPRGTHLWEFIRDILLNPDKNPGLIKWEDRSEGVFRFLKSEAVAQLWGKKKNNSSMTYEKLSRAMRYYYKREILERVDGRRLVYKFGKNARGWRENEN
Method in brief: as §1

[5] = molecular target: SPIB (Homo sapiens, UniProt Q01892 1-262); conditions: protein: recombinant; tags: N-terminal GST; dsDNA, one strand shown
Method in brief: as §1

[6] = molecular target: T4, ELK3 (Homo sapiens, UniProt P41970 1-407); conditions: protein: recombinant; tags: N-terminal GST; dsDNA, one strand shown
T4 sequence: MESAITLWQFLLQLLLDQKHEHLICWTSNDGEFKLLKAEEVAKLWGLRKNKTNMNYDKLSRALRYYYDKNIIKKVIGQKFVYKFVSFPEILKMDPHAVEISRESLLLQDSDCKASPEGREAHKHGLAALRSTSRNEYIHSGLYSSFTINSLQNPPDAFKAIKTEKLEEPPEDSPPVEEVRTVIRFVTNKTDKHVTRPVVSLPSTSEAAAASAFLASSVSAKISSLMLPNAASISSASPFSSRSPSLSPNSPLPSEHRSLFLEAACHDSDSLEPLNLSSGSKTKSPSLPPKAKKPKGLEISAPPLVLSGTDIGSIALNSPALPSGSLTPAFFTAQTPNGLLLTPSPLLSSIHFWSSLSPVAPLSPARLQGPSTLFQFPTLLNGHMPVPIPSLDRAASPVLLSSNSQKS
Method in brief: as §1

[7] = molecular target: HSF1 (Homo sapiens, UniProt Q00613 1-529); conditions: protein: recombinant; tags: N-terminal GST; chain copies: 3; dsDNA, one strand shown
Method in brief: as §1

[8] = molecular target: T5, SPIC (Homo sapiens, UniProt Q8N5J4 1-248); conditions: protein: recombinant; tags: N-terminal GST; dsDNA, one strand shown
T5 sequence: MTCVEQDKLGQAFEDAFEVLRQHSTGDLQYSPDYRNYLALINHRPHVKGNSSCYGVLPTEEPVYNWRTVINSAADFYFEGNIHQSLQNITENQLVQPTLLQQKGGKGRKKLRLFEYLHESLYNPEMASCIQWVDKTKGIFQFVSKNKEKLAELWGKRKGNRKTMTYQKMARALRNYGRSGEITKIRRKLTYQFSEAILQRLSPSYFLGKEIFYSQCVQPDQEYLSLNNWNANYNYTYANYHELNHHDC
Method in brief: as §1

[9] = molecular target: ELF4 (Homo sapiens, UniProt Q99607 1-663); conditions: protein: recombinant; tags: N-terminal GST; dsDNA, one strand shown
Method in brief: as §1

[10] = molecular target: T6, ELF3 (Homo sapiens, UniProt P78545 1-371); conditions: protein: recombinant; tags: N-terminal GST; dsDNA, one strand shown
T6 sequence: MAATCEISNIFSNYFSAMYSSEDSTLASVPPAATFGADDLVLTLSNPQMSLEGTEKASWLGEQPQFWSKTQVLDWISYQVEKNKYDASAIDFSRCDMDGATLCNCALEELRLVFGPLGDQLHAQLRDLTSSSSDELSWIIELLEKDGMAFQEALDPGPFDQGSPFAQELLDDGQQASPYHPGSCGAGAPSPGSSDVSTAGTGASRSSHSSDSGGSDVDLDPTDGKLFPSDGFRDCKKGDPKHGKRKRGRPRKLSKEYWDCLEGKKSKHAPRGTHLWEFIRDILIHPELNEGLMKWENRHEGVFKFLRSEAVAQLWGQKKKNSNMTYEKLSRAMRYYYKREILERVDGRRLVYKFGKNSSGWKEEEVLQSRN
Method in brief: as §1

[11] = molecular target: T7, ERF (Homo sapiens, UniProt P50548 1-548); conditions: protein: recombinant; tags: N-terminal GST; dsDNA, one strand shown
T7 sequence: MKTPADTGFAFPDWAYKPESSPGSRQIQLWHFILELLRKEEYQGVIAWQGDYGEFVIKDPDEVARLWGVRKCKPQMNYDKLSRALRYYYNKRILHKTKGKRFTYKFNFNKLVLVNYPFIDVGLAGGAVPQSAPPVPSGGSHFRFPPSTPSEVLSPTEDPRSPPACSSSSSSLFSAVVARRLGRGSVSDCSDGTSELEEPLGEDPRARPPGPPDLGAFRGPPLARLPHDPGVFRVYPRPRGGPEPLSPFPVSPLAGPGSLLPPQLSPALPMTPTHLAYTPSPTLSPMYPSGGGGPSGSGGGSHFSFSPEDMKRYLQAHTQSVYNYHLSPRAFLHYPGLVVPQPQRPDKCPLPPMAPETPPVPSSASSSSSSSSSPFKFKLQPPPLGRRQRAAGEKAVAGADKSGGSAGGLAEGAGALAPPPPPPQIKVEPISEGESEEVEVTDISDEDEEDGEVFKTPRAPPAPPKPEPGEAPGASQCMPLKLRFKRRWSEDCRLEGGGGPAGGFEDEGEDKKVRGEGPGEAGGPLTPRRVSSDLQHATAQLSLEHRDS
Method in brief: as §1

[12] = molecular target: T8, ETS2 (Homo sapiens, UniProt P15036 1-469); conditions: protein: recombinant; tags: N-terminal GST; dsDNA, one strand shown
T8 sequence: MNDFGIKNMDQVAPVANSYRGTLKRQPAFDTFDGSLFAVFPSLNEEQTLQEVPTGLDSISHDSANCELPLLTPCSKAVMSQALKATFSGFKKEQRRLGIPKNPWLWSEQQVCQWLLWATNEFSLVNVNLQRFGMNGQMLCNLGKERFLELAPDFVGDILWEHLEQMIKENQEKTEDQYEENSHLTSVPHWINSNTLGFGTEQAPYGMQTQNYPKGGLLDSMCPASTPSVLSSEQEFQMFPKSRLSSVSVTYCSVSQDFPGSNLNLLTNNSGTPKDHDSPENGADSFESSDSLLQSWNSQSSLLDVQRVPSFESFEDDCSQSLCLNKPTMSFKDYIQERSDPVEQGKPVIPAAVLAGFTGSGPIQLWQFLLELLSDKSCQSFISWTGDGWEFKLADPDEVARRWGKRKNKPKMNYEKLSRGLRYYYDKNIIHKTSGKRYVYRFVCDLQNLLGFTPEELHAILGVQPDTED
Method in brief: as §1

[13] = molecular target: T9, ETV2 (Homo sapiens, UniProt O00321 1-342); conditions: protein: recombinant; tags: N-terminal GST; dsDNA, one strand shown
T9 sequence: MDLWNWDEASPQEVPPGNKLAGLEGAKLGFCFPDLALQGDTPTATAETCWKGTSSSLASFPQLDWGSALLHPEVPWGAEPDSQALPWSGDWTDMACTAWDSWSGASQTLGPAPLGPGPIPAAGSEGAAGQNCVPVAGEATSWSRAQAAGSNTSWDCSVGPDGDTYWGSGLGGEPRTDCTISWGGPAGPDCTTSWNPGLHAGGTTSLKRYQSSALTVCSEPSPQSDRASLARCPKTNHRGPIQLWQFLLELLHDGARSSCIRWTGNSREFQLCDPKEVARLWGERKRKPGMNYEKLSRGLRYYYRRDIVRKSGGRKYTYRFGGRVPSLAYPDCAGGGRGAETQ
Method in brief: as §1

[14] = molecular target: T10, ETV3L (Homo sapiens, UniProt Q6ZN32 1-361); conditions: protein: recombinant; tags: N-terminal GST; dsDNA, one strand shown
T10 sequence: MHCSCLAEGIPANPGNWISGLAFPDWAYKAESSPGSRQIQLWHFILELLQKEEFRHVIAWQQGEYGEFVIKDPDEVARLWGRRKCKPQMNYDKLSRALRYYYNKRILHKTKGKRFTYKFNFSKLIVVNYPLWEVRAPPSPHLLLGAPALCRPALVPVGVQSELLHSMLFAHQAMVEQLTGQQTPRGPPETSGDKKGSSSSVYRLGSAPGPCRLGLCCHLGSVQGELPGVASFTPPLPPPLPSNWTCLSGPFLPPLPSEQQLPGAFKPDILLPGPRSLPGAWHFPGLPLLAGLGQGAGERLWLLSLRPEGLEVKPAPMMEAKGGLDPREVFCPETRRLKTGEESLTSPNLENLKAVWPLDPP
Method in brief: as §1

SPIB, sequence (Q01892 whole entry): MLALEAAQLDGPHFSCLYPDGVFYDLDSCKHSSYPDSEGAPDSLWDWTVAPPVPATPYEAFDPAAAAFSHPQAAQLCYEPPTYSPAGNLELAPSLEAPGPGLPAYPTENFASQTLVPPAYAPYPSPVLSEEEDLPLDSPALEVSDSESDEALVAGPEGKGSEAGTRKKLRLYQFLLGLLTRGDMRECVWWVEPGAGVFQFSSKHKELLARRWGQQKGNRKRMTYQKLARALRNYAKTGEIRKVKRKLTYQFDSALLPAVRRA
ELF1, sequence (P32519 whole entry): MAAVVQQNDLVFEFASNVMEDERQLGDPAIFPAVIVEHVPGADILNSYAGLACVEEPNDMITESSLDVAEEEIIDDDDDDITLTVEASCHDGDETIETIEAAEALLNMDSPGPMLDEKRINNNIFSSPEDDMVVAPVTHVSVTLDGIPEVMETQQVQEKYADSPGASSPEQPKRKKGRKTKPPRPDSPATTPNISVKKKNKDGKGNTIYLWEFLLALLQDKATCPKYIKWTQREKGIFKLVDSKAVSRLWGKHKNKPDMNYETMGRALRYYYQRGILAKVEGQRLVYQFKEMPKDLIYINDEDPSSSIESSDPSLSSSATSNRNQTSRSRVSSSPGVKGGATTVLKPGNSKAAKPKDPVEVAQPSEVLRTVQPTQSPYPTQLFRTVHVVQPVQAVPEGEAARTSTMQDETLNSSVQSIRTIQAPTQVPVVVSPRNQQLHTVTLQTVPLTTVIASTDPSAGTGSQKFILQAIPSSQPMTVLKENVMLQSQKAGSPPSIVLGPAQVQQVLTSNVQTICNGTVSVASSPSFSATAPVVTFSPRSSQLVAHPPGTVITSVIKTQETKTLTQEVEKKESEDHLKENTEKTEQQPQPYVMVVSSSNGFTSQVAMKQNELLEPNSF
HSF1, sequence (Q00613 whole entry): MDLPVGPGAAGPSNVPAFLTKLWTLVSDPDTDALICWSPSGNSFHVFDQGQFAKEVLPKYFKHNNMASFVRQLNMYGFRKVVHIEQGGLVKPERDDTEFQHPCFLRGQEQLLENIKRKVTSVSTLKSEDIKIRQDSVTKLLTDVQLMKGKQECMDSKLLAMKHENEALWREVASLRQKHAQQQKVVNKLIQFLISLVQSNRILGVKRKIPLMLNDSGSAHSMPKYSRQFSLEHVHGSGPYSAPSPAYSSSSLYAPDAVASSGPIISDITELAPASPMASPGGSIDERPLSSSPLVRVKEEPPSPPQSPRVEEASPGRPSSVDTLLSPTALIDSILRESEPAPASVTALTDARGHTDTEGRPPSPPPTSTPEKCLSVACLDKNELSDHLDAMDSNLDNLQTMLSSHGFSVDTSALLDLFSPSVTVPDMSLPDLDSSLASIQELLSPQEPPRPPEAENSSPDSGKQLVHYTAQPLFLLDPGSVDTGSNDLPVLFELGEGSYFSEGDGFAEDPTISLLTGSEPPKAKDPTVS
ELF4, sequence (Q99607 whole entry): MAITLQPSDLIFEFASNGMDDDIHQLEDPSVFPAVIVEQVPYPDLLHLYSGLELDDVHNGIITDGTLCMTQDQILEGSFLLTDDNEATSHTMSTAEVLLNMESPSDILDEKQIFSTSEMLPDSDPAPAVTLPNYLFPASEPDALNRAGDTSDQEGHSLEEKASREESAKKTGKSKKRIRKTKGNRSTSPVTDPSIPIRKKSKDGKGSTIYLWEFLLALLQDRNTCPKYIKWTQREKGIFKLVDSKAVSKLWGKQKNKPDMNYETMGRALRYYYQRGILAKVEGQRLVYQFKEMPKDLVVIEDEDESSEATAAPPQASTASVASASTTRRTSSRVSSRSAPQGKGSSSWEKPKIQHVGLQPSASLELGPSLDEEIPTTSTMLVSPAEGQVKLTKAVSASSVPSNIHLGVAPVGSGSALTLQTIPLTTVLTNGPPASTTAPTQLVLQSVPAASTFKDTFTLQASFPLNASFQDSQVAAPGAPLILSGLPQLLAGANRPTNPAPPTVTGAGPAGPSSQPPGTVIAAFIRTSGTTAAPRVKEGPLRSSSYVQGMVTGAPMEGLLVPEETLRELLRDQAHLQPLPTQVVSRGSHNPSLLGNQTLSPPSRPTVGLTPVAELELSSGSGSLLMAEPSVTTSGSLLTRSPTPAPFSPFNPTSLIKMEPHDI

| Sequence | binding signal [1] | binding signal [2] | binding signal [3] | binding signal [4] | binding signal [5] | binding signal [6] | binding signal [7] | binding signal [8] | binding signal [9] | binding signal [10] | binding signal [11] | binding signal [12] | binding signal [13] | binding signal [14] |
| --- | --- | --- | --- | --- | --- | --- | --- | --- | --- | --- | --- | --- | --- | --- |
| GCCGAA | 1 fold enrichment (6-mer frequency, TF over GST control) | 1.02 fold enrichment (6-mer frequency, TF over GST control) | 1.01 fold enrichment (6-mer frequency, TF over GST control) | 1.03 fold enrichment (6-mer frequency, TF over GST control) | 1.02 fold enrichment (6-mer frequency, TF over GST control) | 1.06 fold enrichment (6-mer frequency, TF over GST control) | 1.14 fold enrichment (6-mer frequency, TF over GST control) | 1.09 fold enrichment (6-mer frequency, TF over GST control) | 1.06 fold enrichment (6-mer frequency, TF over GST control) | 1.02 fold enrichment (6-mer frequency, TF over GST control) | 1.05 fold enrichment (6-mer frequency, TF over GST control) | 1.04 fold enrichment (6-mer frequency, TF over GST control) | – | – |
| AACCGA | 1.02 fold enrichment (6-mer frequency, TF over GST control) | – | 1.04 fold enrichment (6-mer frequency, TF over GST control) | – | 1.03 fold enrichment (6-mer frequency, TF over GST control) | 1.01 fold enrichment (6-mer frequency, TF over GST control) | 1.04 fold enrichment (6-mer frequency, TF over GST control) | 1.09 fold enrichment (6-mer frequency, TF over GST control) | 1.02 fold enrichment (6-mer frequency, TF over GST control) | 1.04 fold enrichment (6-mer frequency, TF over GST control) | 1 fold enrichment (6-mer frequency, TF over GST control) | 1.03 fold enrichment (6-mer frequency, TF over GST control) | 1.13 fold enrichment (6-mer frequency, TF over GST control) | 1.07 fold enrichment (6-mer frequency, TF over GST control) |
